From PubChem
Rows were chosen to be rich in hits. Some 1.2% of all compounds tested hit in one or more screens of this group.
Six1-Eya2 inh: blocks human Six1 binding to Eya2; Q15475+O00167; AlphaScreen GST-Six1/His-Eya2 binding, biochemical; stronger effect = lower value; activity change, % (concentration not given with the values); actives 0.56% (n = 360,000)
Target sequence (O00167 whole entry, looked up): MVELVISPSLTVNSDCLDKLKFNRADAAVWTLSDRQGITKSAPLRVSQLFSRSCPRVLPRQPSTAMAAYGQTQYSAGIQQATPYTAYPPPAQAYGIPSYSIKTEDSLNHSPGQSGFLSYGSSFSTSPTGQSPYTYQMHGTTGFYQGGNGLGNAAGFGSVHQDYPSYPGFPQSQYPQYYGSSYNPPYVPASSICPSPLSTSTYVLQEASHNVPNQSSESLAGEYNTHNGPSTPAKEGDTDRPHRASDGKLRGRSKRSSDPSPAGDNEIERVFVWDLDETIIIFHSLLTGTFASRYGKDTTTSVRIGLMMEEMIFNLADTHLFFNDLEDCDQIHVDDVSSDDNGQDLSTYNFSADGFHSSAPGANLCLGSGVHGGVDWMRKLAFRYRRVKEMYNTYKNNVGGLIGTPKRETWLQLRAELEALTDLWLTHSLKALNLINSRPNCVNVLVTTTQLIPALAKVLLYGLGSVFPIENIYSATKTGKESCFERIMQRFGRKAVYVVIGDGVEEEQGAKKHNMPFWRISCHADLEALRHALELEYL
Target sequence (Q15475 whole entry, looked up): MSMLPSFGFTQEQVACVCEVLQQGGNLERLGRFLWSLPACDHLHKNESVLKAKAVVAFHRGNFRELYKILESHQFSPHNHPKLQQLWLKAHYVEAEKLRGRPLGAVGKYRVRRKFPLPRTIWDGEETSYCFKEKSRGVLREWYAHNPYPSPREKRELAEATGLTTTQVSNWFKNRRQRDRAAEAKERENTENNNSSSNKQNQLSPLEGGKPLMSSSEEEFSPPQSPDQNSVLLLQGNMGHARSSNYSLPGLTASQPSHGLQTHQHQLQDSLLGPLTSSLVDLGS
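AlphaScreen with GST-Six1 and His-Eya2 (5X mix: 250 nM and 500 nM), glutathione donor and nickel acceptor beads; buffer 50 mM Tris pH 8.0, 300 mM NaCl, 1 mM TCEP; 1 h at 37 C in the dark.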
CCT chaperon mod: modulators of cytosolic chaperonin (CCT/TRiC) activity; activity change, % (concentration not given with the values), hits read low; AID 651819; actives 0.3% (n = 360,000); purified chaperonin ATPase assay, HTRF ADP detection, 30 min; in the data active = activity change below about -30%
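First, chaperonin was dispensed at 40 nM or 20 nM final depending on batch activity. Next, compounds were pinned at 76 uM and ATP added at 10 uM. After 30 min at 37 °C, ADP detection reagents ran 30 min at ambient temperature.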
CtBP-E1A inh: CtBP/E1A binding inhibition. AlphaScreen GST-E1A/His-CtBP binding, 1536-well; stronger effect = lower value. activity change, % (concentration not given with the values). actives 0.49% (n = 340,000). AID 651724
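Steps: dispense buffer (Tris pH 8.0, NaCl 300 mM, TCEP 1 mM, BSA, Tween 20); add 5X protein mix (GST-E1A, His-CtBP, 125 nM each); pin 23 nL compound; 2 h at 37 °C, dark; add 5X beads (50 ug/mL); 1 h; read.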
pAkt inh: inhibitors of Akt phosphorylation. actives 0.32% (n = 360,000). Neuro2A IGF-stimulated pAkt S473 HTRF, 20 min; stronger effect = lower value. AID 651550. activity change, % for hits at 50 µM; in the data active = activity change below about -80%; inconclusive = mostly about -51% to -80%
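Neuro2A cells in DMEM with 0.5% FBS, overnight at 37 deg C, given compound at single 50 µM final, then IGF (6 nM final) for 20 min at 37 deg C. Lysed; phospho-Akt Ser473 by HTRF after 24 h, 665/615 ratio.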
Large screens that a line does not name were inactive. Cut-off read from the data, not from the text of the source, unless noted: active = activity change below about -65%; inconclusive = mostly about -30% to -63%; inactive = weaker than that.

Cc1sc2nc(-c3cccs3)oc(=O)c2c1C	none
COc1ccc(C(=O)Nc2nc3ccc(S(C)(=O)=O)cc3s2)cc1	pAkt inh -85.0%
Cn1nc(C(=O)NCc2ccccc2)c2ccccc2c1=O	none
Cc1nc(N/N=C/c2cccc(F)c2)cc(N2CCOCC2)n1	none
CCn1ncc(Br)c1C(=O)Nc1ccc(C(C)C)cc1	none
CSc1nnc(C)c(/C=C/Nc2ccc(Cl)cc2)n1	Six1-Eya2 inh -71, CtBP-E1A inh inconclusive
Cc1ccccc1CN(C)CC(=O)NC(C)CCc1ccccc1 (stereo not given)	CCT chaperon mod -93.9
O=C1c2ccccc2C(=O)N1Cc1nc2ccccc2c(=O)n1Cc1ccco1	none
Oc1ccc(C2=Nn3c(nnc3-c3ccco3)SC2)cc1O	Six1-Eya2 inh -89, CtBP-E1A inh -94
CCOC1CCCc2oc(-c3ccc(OC)cc3)c(C(=O)NCCCCO)c21 (stereo not given)	none
COCCCNC(=S)N/N=C/c1ccccc1O	Six1-Eya2 inh -90 (no result: CtBP-E1A inh)
O=C1C(Nc2cccc(O)c2)=C(N2CCCCC2)C(=O)c2ccccc21	Six1-Eya2 inh -71
CCC(C)NC(=O)CSc1nc2cc3c(cc2c(=O)n1Cc1ccco1)OCO3 (stereo not given)	none
CC1(c2nnc(-c3cccc(Cl)c3)o2)CC(c2ccc(F)cc2)=NO1 (stereo not given)	none
O=C1Nc2cc3c(cc2Sc2ccccc21)OCCO3	none
CCc1ccc(C(C(=O)NC2CCCC2)N(C(=O)/C=C/C(=O)Nc2cc(C)on2)c2ccccc2C)cc1 (stereo not given)	none (no result: CtBP-E1A inh)
CN(C)c1nc(-c2ccccn2)nnc1-c1ccccc1	Six1-Eya2 inh -92, CtBP-E1A inh -96
CS(=O)(=O)N1CCN(c2ccccc2NC(=O)Cc2ccccc2)CC1	none
CCOC(=O)CNC(=S)N(Cc1ccccc1)Cc1cccnc1	CCT chaperon mod -33.8
C/C(=N\NC(=S)Nc1ccc(C)cc1)c1cccc(N)c1	none
CC1=C(C(=O)Nc2ccccc2C(F)(F)F)C(c2ccc(C)s2)NC(=S)N1 (stereo not given)	none
Nc1nc(NCCCN2CCOCC2)nc(Nc2ccccc2F)c1[N+](=O)[O-]	none
COc1ccc(CNc2nc3ccccc3n2CCN2CCOCC2)cc1	CCT chaperon mod -45
Oc1ccccc1C=NCCN1CCN(CCN=Cc2ccccc2O)C1c1ccccc1O (stereo not given)	Six1-Eya2 inh -85.8, CtBP-E1A inh -98.5
COc1ccc(S(=O)(=O)N(C(=O)c2ccncc2)c2ccc3oc4c(c3c2)CCCC4)cc1	CCT chaperon mod -41.6
NCc1csc(Nc2cc(Oc3ccccc3)ncn2)n1	Six1-Eya2 inh inconclusive, CtBP-E1A inh -77
Cn1nccc1C(=O)Nc1ccc2c(c1)OCO2	CCT chaperon mod -55
COC(=O)C(=O)C/C(=N/Nc1ncnc2ccccc12)c1ccc(Cl)cc1	Six1-Eya2 inh inconclusive, CtBP-E1A inh inconclusive
Cc1ccc(NC(=S)N(CCN(C)C)Cc2cc3cc(C)cc(C)c3[nH]c2=O)cc1	none
CC1=C(C(=O)OC(C)C)C(c2cccnc2)C2=C(CC(C)(C)CC2=O)N1 (stereo not given)	none
COc1cc(C2NC(=O)NC(C)=C2[N+](=O)[O-])cc(OC)c1OC (stereo not given)	none
COc1cc(C(=S)N2CCCC2)cc(OC)c1O	none
Cn1ccc(C(=O)Nc2sc3c(c2C(N)=O)CCCCC3)n1	none
O=C(Nc1ccccc1)C1=C[C@@H](c2ccc(C(F)(F)F)cc2)C[C@@H](OCc2ccc(CO)cc2)O1	none
CCCCCCNCc1c(F)cccc1Cl	none
CCOc1cc(C(=S)N2CCN(C)CC2)ccc1OCC(=O)N1CCOCC1	pAkt inh -112%
COc1ccc(Nc2oc(-c3cccs3)nc2C#N)cc1	CCT chaperon mod -37
CCOC(=O)/C(C#N)=C/c1ccc(OC(=O)c2ccccn2)cc1	Six1-Eya2 inh -87
COc1ccc(N/N=C(/Oc2ccc([N+](=O)[O-])cc2)C(C)=O)cc1	pAkt inh -113.5%
CCOC(=O)c1cnc(-n2[nH]c(C)c(Cc3ccccc3)c2=O)[nH]c1=O	Six1-Eya2 inh -82, CtBP-E1A inh -92
Cc1nc(NC(=O)CSC2=NCCS2)sc1C(=O)N(C)C	none
Cc1cc(C)c2nc(N3CCC(C(=O)NCCCN4CC(C)CC(C)C4)CC3)sc2c1 (stereo not given)	none
CN(C)S(=O)(=O)c1cccc(NC(=S)NNC(=O)c2cc3ccccc3cc2O)c1	Six1-Eya2 inh inconclusive, CtBP-E1A inh inconclusive
NC(=S)N/N=C/c1c(O)ccc2ccccc12	Six1-Eya2 inh -90.8 (no result: CtBP-E1A inh)
COc1cc2[nH]c(=S)nc(NCCc3ccc(S(N)(=O)=O)cc3)c2cc1OC	Six1-Eya2 inh -89.5, CtBP-E1A inh -90.2
NS(=O)(=O)c1ccc(CNC(=O)c2ccc(Cl)c(S(=O)(=O)NCc3ccccc3)c2)cc1	none
CCOC(=O)n1c2ccccc2c(=O)n1CCO	CCT chaperon mod -33
CCOC(=O)/C(=N\Nc1ccccc1)P(=O)(c1ccccc1)c1ccccc1	none
Cc1ccc(C(=O)CSc2nnc(-c3ccco3)n2Cc2ccccc2)cc1	pAkt inh -108.9%
COc1cccc(C(=O)OCCN2CCOCC2)c1	none (no result: CtBP-E1A inh)
Cc1ccc(NC(=O)c2ccc(-n3cccn3)c([N+](=O)[O-])c2)cc1C	pAkt inh -110%
Cc1cc(NC(=O)C2CCCO2)ccc1Br (stereo not given)	CCT chaperon mod -107.3
CC1CC(=O)Nc2ccccc2N1C(=O)Cn1cnc2ccccc2c1=O (stereo not given)	none (no result: CtBP-E1A inh)
COc1ccc(/C=N/n2cnnc2SCCO)cc1OC	none
COc1ccc(/C=N/NC(=O)c2ccncc2)cc1OC	none
O=C(Oc1c(CN2CCOCC2)cc(Cl)c2cccnc12)c1ccc(F)cc1	Six1-Eya2 inh -91, CtBP-E1A inh -92
NC(=O)Cn1cnc2nc3n(c2c1=O)CCC3	none
Fc1ccccc1CN1CCCCCCC1	pAkt inh -104%
COc1ccccc1Nc1ncccc1[N+](=O)[O-]	Six1-Eya2 inh inconclusive, CCT chaperon mod -49, CtBP-E1A inh inconclusive
Clc1ccccc1-c1nc(-c2cccnc2)no1	none
Cc1[nH]c(=O)c(Cc2ccccc2)c(O)c1C#N	none
O=C(CN(CC1CCCO1)C(=O)CNS(=O)(=O)c1ccc(Cl)cc1)NCc1ccco1 (stereo not given)	CCT chaperon mod -46
c1ccc(-c2nc(NCc3cccs3)c3ccccc3n2)cc1	CCT chaperon mod -48
COc1ccc(Oc2coc3cc(OC(=O)/C=C/c4ccccc4)ccc3c2=O)cc1	CtBP-E1A inh inconclusive
Cn1c(=S)[nH]c2scc(-c3cccs3)c2c1=O	CCT chaperon mod -36
c1ccc2sc(NC3=NCN(CCN4CCOCC4)CN3)nc2c1	none
Nc1ccc(CC(N)c2csc(Nc3cc(Oc4ccccc4)ncn3)n2)cc1 (stereo not given)	Six1-Eya2 inh inconclusive, CtBP-E1A inh inconclusive
CCOc1ccc(CNC(=O)CCCOc2cc(=O)n(C)c3ccccc23)cc1	none
